# Experimental data reported in the supplement of paper PMC4022240.
# ± gives the standard deviation.
# T1: HaloTag-ATRX ADD domain (163-292)
# T1 chain: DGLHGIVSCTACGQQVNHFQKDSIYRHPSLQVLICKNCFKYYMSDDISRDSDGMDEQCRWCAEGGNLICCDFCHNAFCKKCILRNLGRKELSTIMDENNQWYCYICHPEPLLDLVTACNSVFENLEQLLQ
# What was measured:
# Experiment in all cases: peptide microarray binding signal (635 nm), min-max normalized on array (fraction of array maximum); higher = stronger binding
# [1] = target: T1, HaloTag-ATRX ADD domain (163-292)
# How it was run: (§1)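 Arrays carried histone 13-mer peptide–cellulose conjugates printed in triplicate on nitrocellulose alongside a Cy3 tracer. After overnight blocking at 4°C, they were incubated for 1 h at 4°C with biotin-labelled HaloTag reader fusions (10 nM to 1 μM) plus streptavidin-Alexa Fluor 647, or with rabbit histone antibodies (1:10,000 to 1:2,000) plus anti-rabbit Alexa 647. Scanning on an Axon GenePix 4000B used 635 nm for signal and 532 nm for misprints. The binding signal reported is each triplicate's mean spot intensity after per-library min-max scaling.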
# [2] = target: HaloTag-ING2 PHD (mouse Ing2 200-280)
# How it was run: as §1
# [3] = target: anti-H3K4me3 antibody ab8580
# How it was run: as §1
# [4] = target: anti-H3K9me3 antibody ab8898
# How it was run: as §1
# [5] = peptide region: H4 38-50, binder concentration: 1:2,000 dilution
# [6] = peptide region: H4 38-50, binder concentration: 1:10,000 dilution
# [7] = peptide region: H4 38-50, peptide modifications: H4K44me1 H4R45cit, binder concentration: 1:2,000 dilution
# [8] = peptide region: H4 38-50, peptide modifications: H4K44me1 H4R45cit, binder concentration: 1:10,000 dilution
# [9] = peptide region: H4 16-28, peptide modifications: H4R23me1, binder concentration: 1:2,000 dilution
# [10] = peptide region: H4 16-28, peptide modifications: H4R23me2s, binder concentration: 1:2,000 dilution
# [11] = peptide region: H4 38-50, peptide modifications: H4K44ac H4R45me1, binder concentration: 1:2,000 dilution
# [12] = peptide region: H4 38-50, peptide modifications: H4K44ac H4R45me1, binder concentration: 1:10,000 dilution
# [13] = peptide region: H4 16-28, peptide modifications: H4R19me2s, binder concentration: 1:2,000 dilution
# [14] = peptide region: H4 16-28, peptide modifications: H4R23me2a, binder concentration: 1:2,000 dilution
binder,measurement,setting,value
ARRGGVKRISGLI [H4 38-50 A R R G G V K R I S G L I],peptide microarray binding signal,"[1]; peptide region: H4 38-50, binder concentration: 50 nM",0.00398 ± 0.00022
same,peptide microarray binding signal,"[1]; peptide region: H4 38-50, binder concentration: 500 nM",0.00614 ± 6.4e-05
same,peptide microarray binding signal,"[2]; peptide region: H4 38-50, binder concentration: 10 nM",0.003641 ± 3.4e-05
same,peptide microarray binding signal,"[2]; peptide region: H4 38-50, binder concentration: 100 nM",0.0105 ± 0.00039
same,peptide microarray binding signal,[3]; [5],0.000434 ± 8.7e-06
same,peptide microarray binding signal,[3]; [6],0.000913
same,peptide microarray binding signal,[4]; [5],0.000151 ± 1.6e-06
same,peptide microarray binding signal,[4]; [6],0.000634 ± 1.2e-05
ARRGGVKRISGLI [H4 38-50 A R R G G V Kme Rcit I S G L I],peptide microarray binding signal,"[1]; peptide region: H4 38-50, peptide modifications: H4K44me1 H4R45cit, binder concentration: 50 nM",0.00502 ± 0.00054
same,peptide microarray binding signal,"[1]; peptide region: H4 38-50, peptide modifications: H4K44me1 H4R45cit, binder concentration: 500 nM",0.0041 ± 5.8e-05
same,peptide microarray binding signal,"[2]; peptide region: H4 38-50, peptide modifications: H4K44me1 H4R45cit, binder concentration: 10 nM",0.00603 ± 0.00023
same,peptide microarray binding signal,"[2]; peptide region: H4 38-50, peptide modifications: H4K44me1 H4R45cit, binder concentration: 100 nM",0.00652 ± 0.0007
same,peptide microarray binding signal,[3]; [7],0.00106 ± 0.00014
same,peptide microarray binding signal,[3]; [8],0.0016 ± 2.7e-05
same,peptide microarray binding signal,[4]; [7],0.00074 ± 1.7e-05
same,peptide microarray binding signal,[4]; [8],0.00133 ± 2.3e-05
KRHRKVLRDNIQG [H4 16-28 K R H R K V L Rme D N I Q G],peptide microarray binding signal,"[1]; peptide region: H4 16-28, peptide modifications: H4R23me1, binder concentration: 500 nM",0.000143 ± 4.6e-06
same,peptide microarray binding signal,"[2]; peptide region: H4 16-28, peptide modifications: H4R23me1, binder concentration: 100 nM",0.000354 ± 4.1e-06
same,peptide microarray binding signal,[3]; [9],0.000132 ± 1.5e-06
same,peptide microarray binding signal,[4]; [9],1.51e-05 ± 1.7e-07
KRHRKVLRDNIQG [H4 16-28 K R H R K V L Rme2s D N I Q G],peptide microarray binding signal,"[1]; peptide region: H4 16-28, peptide modifications: H4R23me2s, binder concentration: 500 nM",0.000333 ± 1.9e-05
same,peptide microarray binding signal,"[2]; peptide region: H4 16-28, peptide modifications: H4R23me2s, binder concentration: 100 nM",0.000354 ± 1.5e-05
same,peptide microarray binding signal,[3]; [10],0.000849 ± 0.00028
same,peptide microarray binding signal,[4]; [10],1.51e-05 ± 1.7e-07
ARRGGVKRISGLI [H4 38-50 A R R G G V Kac Rme I S G L I],peptide microarray binding signal,"[1]; peptide region: H4 38-50, peptide modifications: H4K44ac H4R45me1, binder concentration: 50 nM",0.0131 ± 0.00062
same,peptide microarray binding signal,"[1]; peptide region: H4 38-50, peptide modifications: H4K44ac H4R45me1, binder concentration: 500 nM",0.01695 ± 5.7e-05
same,peptide microarray binding signal,"[2]; peptide region: H4 38-50, peptide modifications: H4K44ac H4R45me1, binder concentration: 10 nM",0.0235 ± 0.0022
same,peptide microarray binding signal,"[2]; peptide region: H4 38-50, peptide modifications: H4K44ac H4R45me1, binder concentration: 100 nM",0.048 ± 0.0095
same,peptide microarray binding signal,[3]; [11],0.00338 ± 0.00048
same,peptide microarray binding signal,[3]; [12],0.00685 ± 0.0005
same,peptide microarray binding signal,[4]; [11],0.00296 ± 0.00039
same,peptide microarray binding signal,[4]; [12],0.00306 ± 4.5e-05
KRHRKVLRDNIQG [H4 16-28 K R H Rme2s K V L R D N I Q G],peptide microarray binding signal,"[1]; peptide region: H4 16-28, peptide modifications: H4R19me2s, binder concentration: 500 nM",0.000524 ± 1.4e-05
same,peptide microarray binding signal,"[2]; peptide region: H4 16-28, peptide modifications: H4R19me2s, binder concentration: 100 nM",0
same,peptide microarray binding signal,[3]; [13],0.000491 ± 9.2e-05
same,peptide microarray binding signal,[4]; [13],3.02e-05 ± 3.4e-07
KRHRKVLRDNIQG [H4 16-28 K R H R K V L Rme2a D N I Q G],peptide microarray binding signal,"[1]; peptide region: H4 16-28, peptide modifications: H4R23me2a, binder concentration: 500 nM",0.0285 ± 0.039
same,peptide microarray binding signal,"[2]; peptide region: H4 16-28, peptide modifications: H4R23me2a, binder concentration: 100 nM",0.000425 ± 4.9e-06
same,peptide microarray binding signal,[3]; [14],7.55e-05 ± 8.5e-07
same,peptide microarray binding signal,[4]; [14],0
